From PubChem
Anthrax LF inh2 = blocks Bacillus anthracis lethal factor protease | 0.12% of 360,000 active | multiplex microsphere protease cleavage assay, LF | AID 588501 | P15917 | inhibition, % at 10 µM; also: plate controls were buffer without enzyme for full effect and enzyme alone for no effect
BoNT A protease = blocks Botulinum neurotoxin A light chain protease; inhibition, % at 10 µM; multiplex microsphere protease substrate cleavage, flow cytometry; 0.17% of 360,000 active; also: plate controls were buffer without enzyme for full effect and enzyme alone for no effect
BoNT F protease = BoNT F light chain protease inhibition; inhibition, % at 10 µM; AID 588497; 0.22% of 360,000 active; Multiplex microsphere protease cleavage assay, flow cytometry; in the data active = inhibition above about 35%, passing the limit was not always enough; inconclusive = no clear call, values can overlap the other calls; also: plate controls were buffer without enzyme for full effect and enzyme alone for no effect
Autofluor counter = counter-screen for toxin protease inhibitors: compound fluorescence. compound autofluorescence counterscreen, microsphere flow cytometry; hits give high values. fluorescence intensity (no concentration beside the values). 3.1% of 360,000 active; in the data active = fluorescence intensity above about 16000; inconclusive = no clear call, values can overlap the other calls
Starred values were filed as active, the others as inactive. Only some compounds are listed: those with a hit (about 3.5% of all), similar ones and a draw of the others. Rule as the data show it, unless noted: active = inhibition above about 30%; inconclusive = no clear call, values can overlap the other calls; inactive = below that.

How did Nc1nnc(COc2cccc(C(F)(F)F)c2)s1 do in these assays?
Anthrax LF inh2: -1; BoNT A protease: 0; BoNT F protease: 10; Autofluor counter: 5746

Results for CCOc1ccc(/C=N/n2cnnc2)cc1 ?
Anthrax LF inh2: 3; BoNT A protease: inconclusive; BoNT F protease: -3; Autofluor counter: 17072*

Results for CC(C)/C=C/C(=O)N1CCC(N2CCC(C(=O)NCC3CCCO3)CC2)CC1 (configuration not stated) ?
Anthrax LF inh2: 4; BoNT A protease: 0; BoNT F protease: 6; Autofluor counter: 2907

What do the screens show for `CC1=C(C(=O)N(C(C)C)C(C)C)CC(CC(=O)NCCN2CCOCC2)C(=O)N1Cc1ccc(F)cc1` (configuration not stated)?
Anthrax LF inh2: -9; BoNT A protease: -1; BoNT F protease: -1; Autofluor counter: 5914

Results for O=C(Nc1ccc(S(=O)(=O)Nc2ncccn2)cc1)c1ccccc1 ?
Anthrax LF inh2: 0; BoNT A protease: -1; BoNT F protease: 6; Autofluor counter: 3507

Results for COc1ccc(NC(=O)C2(c3ccc(NC(=O)c4ccc(OC(C)=O)cc4)cc3)CCCC2)cc1 ?
Anthrax LF inh2: 0; BoNT A protease: 1; BoNT F protease: 1; Autofluor counter: 20395*

What do the screens show for `O=C(NC1CCCCCCC1)C1CCN(c2nc3ccccc3o2)CC1`?
Anthrax LF inh2: -3; BoNT A protease: -4; BoNT F protease: -6; Autofluor counter: 17616*

Results for Cc1ccc(CSc2nncn2-c2ccccn2)cc1 ?
Anthrax LF inh2: 2; BoNT A protease: 0; BoNT F protease: -20; Autofluor counter: 4052

Results for O=C(O)c1cccc(-n2cccc2/C=C2\NC(=O)N(Cc3ccc(F)cc3)C2=O)c1 ?
Anthrax LF inh2: -1; BoNT A protease: 0; BoNT F protease: 2; Autofluor counter: 2120

How did COc1ccc(C(O)c2ncc(-c3ccccc3Cl)[nH]2)cc1F (configuration not stated) do in these assays?
Anthrax LF inh2: 2; BoNT A protease: 0; BoNT F protease: -1; Autofluor counter: 3048

Results for COc1ccc(OC)c(NC(=O)c2ccc(S(=O)(=O)N3CCN(C)CC3)cc2)c1 ?
Anthrax LF inh2: -1; BoNT A protease: 0; BoNT F protease: -2; Autofluor counter: 22427*

Results for CCC1CCCCN1C(=O)Cn1c(=O)n(CCC(=O)NCc2ccco2)c(=O)c2sccc21 (configuration not stated) ?
Anthrax LF inh2: 2; BoNT A protease: 0; BoNT F protease: -4; Autofluor counter: 10086

How did Cn1ccnc1SCC(=O)Nc1cc(C(F)(F)F)ccc1N1CCOCC1 do in these assays?
Anthrax LF inh2: -1; BoNT A protease: inconclusive; BoNT F protease: 1; Autofluor counter: 16282*

What do the screens show for `CCOC(=O)c1cc(OC(=O)c2ccccc2OC)n(-c2ccccc2)n1`?
Anthrax LF inh2: -16; BoNT A protease: inconclusive; BoNT F protease: 11; Autofluor counter: 20755*

How did COCCOC(=O)N1CCCCC1c1cc(C(=O)NCc2ccc(Cl)c(Cl)c2)no1 (configuration not stated) do in these assays?
Anthrax LF inh2: -5; BoNT A protease: 0; BoNT F protease: 3; Autofluor counter: 3990

What do the screens show for `Cc1ccc(NC(=O)CC2SC3=NCCN3C2=O)cc1` (configuration not stated)?
Anthrax LF inh2: 0; BoNT A protease: 2; BoNT F protease: 0; Autofluor counter: 22351*

How did Cc1ccc(CCNC(=O)CSCc2ccc(F)cc2)cc1 do in these assays?
Anthrax LF inh2: -5; BoNT A protease: 0; BoNT F protease: 17; Autofluor counter: 3944

How did COc1cc(CNn2nnnc2N)ccc1OCC(=O)NC(C)(C)C do in these assays?
Anthrax LF inh2: -1; BoNT A protease: 1; BoNT F protease: -1; Autofluor counter: 23140*

What do the screens show for `Cc1ccc(S(=O)(=O)N2CCN(S(C)(=O)=O)C2C)cc1` (configuration not stated)?
Anthrax LF inh2: -2; BoNT A protease: 2; BoNT F protease: 4; Autofluor counter: 5934

What do the screens show for `Cc1ccccc1-c1cc2nc(NCCN3CCCC3)n(C)c(=O)c2s1`?
Anthrax LF inh2: -3; BoNT A protease: 0; BoNT F protease: 4; Autofluor counter: 3710

Results for COc1cccc(CNC[C@H]2O[C@@H](n3ccc(N)nc3=O)[C@H](O)[C@@H]2O)c1OCc1ccc(F)cc1Cl ?
Anthrax LF inh2: 1; BoNT A protease: 0; BoNT F protease: -6; Autofluor counter: 3031

Results for CSc1ccccc1C(=O)NCc1ccc2c(c1)OCO2 ?
Anthrax LF inh2: -2; BoNT A protease: 1; BoNT F protease: -2; Autofluor counter: 20402*

What do the screens show for `Cc1cc(/C=C2\SC(=O)N(C)C2=O)c(C)n1-c1ccc(O)cc1`?
Anthrax LF inh2: -7; BoNT A protease: -1; BoNT F protease: inconclusive; Autofluor counter: 4858

How did COc1cc(S(=O)(=O)N(Cc2ccccc2)CC2CCCO2)ccc1-n1cnnn1 (configuration not stated) do in these assays?
Anthrax LF inh2: -3; BoNT A protease: -1; BoNT F protease: 0; Autofluor counter: 4500

Results for CCOC(=O)c1cn(CC)c2ccc(S(=O)(=O)N3CCC(C)CC3)cc2c1=O ?
Anthrax LF inh2: -3; BoNT A protease: 0; BoNT F protease: -13; Autofluor counter: 11762

How did Cc1nnc(-c2cccc(Br)c2)c2cn(-c3ccccc3Cl)nc12 do in these assays?
Anthrax LF inh2: -14; BoNT A protease: 2; BoNT F protease: 14; Autofluor counter: 26146*

Results for Cn1c(=O)c2c(ncn2CC(=O)N(Cc2ccccc2)c2ccccn2)n(C)c1=O ?
Anthrax LF inh2: 0; BoNT A protease: 0; BoNT F protease: -2; Autofluor counter: 23173*

Results for O=c1[nH]c2ccc(Cl)cc2c(-c2ccccc2)c1N1CCN(CCO)CC1 ?
Anthrax LF inh2: -1; BoNT A protease: inconclusive; BoNT F protease: 1; Autofluor counter: 20528*

What do the screens show for `CN(Cc1ccc(Cl)cc1)C(C(=O)NC1CCCCC1)c1ccnc2ccccc12` (configuration not stated)?
Anthrax LF inh2: 2; BoNT A protease: -2; BoNT F protease: -23; Autofluor counter: 4748

How did Cc1ccc(N2CCN(CC3CC=CCC3)CC2)cc1 (configuration not stated) do in these assays?
Anthrax LF inh2: -2; BoNT A protease: 2; BoNT F protease: 3; Autofluor counter: 21210*

How did COc1ccccc1NC(=O)c1ccc(CN(c2cc(Cl)ccc2C)S(=O)(=O)c2ccccc2)cc1 do in these assays?
Anthrax LF inh2: -1; BoNT A protease: 0; BoNT F protease: -8; Autofluor counter: 2323

What do the screens show for `CSCCC(N=Cc1c(O)n(-c2ccc(Br)cc2)c(=O)[nH]c1=O)C(=O)OC(C)(C)C` (configuration not stated)?
Anthrax LF inh2: 1; BoNT A protease: inconclusive; BoNT F protease: 4; Autofluor counter: 21352*

Results for FC(F)(F)c1cc(C(F)(F)F)c2ccc(Oc3ccccc3)nc2n1 ?
Anthrax LF inh2: 0; BoNT A protease: 1; BoNT F protease: -2; Autofluor counter: 15838

How did Cc1oc(C(=O)O)cc1COc1ccc2c3c(c(=O)oc2c1C)CCC3 do in these assays?
Anthrax LF inh2: 0; BoNT A protease: 0; BoNT F protease: -5; Autofluor counter: 16185*

What do the screens show for `Cc1cnc(C(=O)OCC(=O)c2c[nH]c3ccccc23)cn1`?
Anthrax LF inh2: 12; BoNT A protease: 5; BoNT F protease: inconclusive; Autofluor counter: 9016
